PubChem BioAssay (NCATS)
Inconclusive results are not listed. Activity calls are given as the source filed them. The call rests on the fitted dose curve; in most records, active means well fitted cell-killing curve with a large enough effect; inconclusive means small, poorly fitted or top-dose-only effect, or effect the other way; inactive means flat fitted curve, though single readings scatter.

Tests used:
Test in all cases: Primary qHTS to identify gynecologic anti-cancer compounds using libraries of approved drugs and bioactive compounds (AID 1345084); further: nearly all actives have a fitted effect of over 55% in size
Details in all cases: Gynecologic cancer cell panel viability, ATPlite luminescence, 48 h; series mostly up to 57.5 µM
OV90 = system: OV90
How it was run: (§1)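 Luminescence from the ATPlite ATP-monitoring reagent indicates viable cell number; lower signal means cytotoxicity. Cells received compound 16 h after seeding and were exposed for 48 h across five concentrations.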

PA-1 = system: PA-1
How it was run: as §1

SKOV3 = system: SKOV3
How it was run: as §1

Tov-21-G = system: Tov-21-G
How it was run: as §1

Tov112D = system: Tov112D
How it was run: as §1
On the % scale 0 is the no-effect control and ±100 the full control effect.

C=C1CC[C@@]2(OC1)O[C@H]1CC3C4CC=C5C[C@@H](O[C@@H]6O[C@@H](C)[C@H](O)[C@@H](O)[C@H]6O)C[C@@H](O[C@@H]6O[C@H](C)[C@H](O)[C@H](O)[C@H]6O[C@@H]6O[C@@H](C)[C@H](O)[C@@H](O)[C@H]6O)[C@]5(C)C4CC[C@]3(C)[C@H]1[C@@H]2C (stereo not given in full)
inactive: activity change, negative = cytotoxicity (OV90) -12.6% [at 11.6 µM] | activity change, negative = cytotoxicity (PA-1) -0.609% [at 11.6 µM] | activity change, negative = cytotoxicity (SKOV3) -7.76% [at 11.6 µM] | activity change, negative = cytotoxicity (Tov-21-G) -15.7% [at 11.6 µM] | activity change, negative = cytotoxicity (Tov112D) 1.88% [at 11.6 µM]

CC(C)=CCC[C@](C)(O[C@@H]1O[C@H](CO[C@@H]2O[C@@H](CO)[C@H](O)[C@H]2O[C@@H]2OC[C@@H](O)[C@H](O)[C@H]2O)[C@@H](O)[C@H](O)[C@H]1O)[C@H]1CC[C@]2(C)[C@@H]1[C@H](O)CC1[C@@]3(C)CC[C@H](O[C@@H]4O[C@H](CO)[C@@H](O)[C@H](O)[C@H]4O[C@@H]4O[C@H](CO)[C@@H](O)[C@H](O)[C@H]4O)C(C)(C)C3CC[C@]12C (stereo not given in full)
inactive: activity change, negative = cytotoxicity (OV90) -2.38% [at 6.55 µM] | activity change, negative = cytotoxicity (PA-1) 11.1% [at 6.55 µM] | activity change, negative = cytotoxicity (SKOV3) 24.5% [at 6.55 µM] | activity change, negative = cytotoxicity (Tov-21-G) 0.809% [at 6.55 µM] | activity change, negative = cytotoxicity (Tov112D) 0.454% [at 6.55 µM]

COC(=O)C1=COC(O[C@@H]2O[C@H](CO)[C@@H](O)[C@H](O)[C@H]2O)[C@@H]2[C@@](C)(O)[C@@H](OC(=O)/C=C/c3ccccc3)C[C@]12O (stereo not given in full)
inactive: Potency (OV90) | Potency (PA-1) | Potency (SKOV3) | Potency (Tov-21-G) | Potency (Tov112D)

O=C(OCC1=CC(Cl)C(O)C(OC(=O)c2ccccc2)C1O)c1ccccc1 (stereo not given)
inactive: Potency (OV90) | Potency (PA-1) | Potency (SKOV3) | Potency (Tov-21-G) | Potency (Tov112D)

C[C@@H]1O[C@@H](O[C@H]2[C@H](O[C@H]3[C@H](O[C@H]4CC[C@@]5(C)C(CC[C@]6(C)C5CC=C5[C@@H]7CC(C)(C)C[C@@H](O)[C@]7(C)CC[C@]56C)[C@@]4(C)CO)O[C@H](C(=O)O)[C@@H](O)[C@@H]3O)O[C@H](CO)[C@H](O)[C@@H]2O)[C@H](O)[C@H](O)[C@H]1O (stereo not given in full)
inactive: activity change, negative = cytotoxicity (OV90) 7.08% [at 11.6 µM] | activity change, negative = cytotoxicity (PA-1) 4.96% [at 11.6 µM] | activity change, negative = cytotoxicity (SKOV3) 11% [at 11.6 µM] | activity change, negative = cytotoxicity (Tov-21-G) 5.74% [at 11.6 µM] | activity change, negative = cytotoxicity (Tov112D) 0.964% [at 11.6 µM]

COc1ccc(C2(O)c3ccccc3NC(=O)C2OC)cc1 (stereo not given)
inactive: Potency (OV90) | Potency (PA-1) | Potency (SKOV3) | Potency (Tov-21-G) | Potency (Tov112D)

CC(O)/C=C/C1(O)C(C)C(O)C(O[C@@H]2O[C@H](CO)[C@@H](O)[C@H](O)[C@H]2O)CC1(C)C (stereo not given in full)
inactive: Potency (OV90) | Potency (PA-1) | Potency (SKOV3) | Potency (Tov-21-G) | Potency (Tov112D)

COc1ccc(-n2c(=O)[nH]c3cc(C(=O)NCc4ccc(Cl)cc4)sc3c2=O)nc1OC
inactive: Potency (OV90) | Potency (PA-1) | Potency (SKOV3) | Potency (Tov-21-G) | Potency (Tov112D)

CC1(C)CCC[C@@]2(C)[C@H]1[C@H](O)C=C(CO)[C@]2(O)CO
inactive: Potency (OV90) | Potency (PA-1) | Potency (SKOV3) | Potency (Tov-21-G) | Potency (Tov112D)

O=C(Nc1cc(-c2ccccc2)nn1-c1ccccc1)c1ccc([N+](=O)[O-])cc1
inactive: Potency (OV90) | Potency (PA-1) | Potency (SKOV3) | Potency (Tov-21-G) | Potency (Tov112D)

CC1(C)CCC2(C(=O)O)C(O)CC3(C)C(=CCC4C5(C)CCC(OC6OC(CO)C(O)C(O)C6OC6OC(CO)C(O)C(O)C6OC6OCC(O)(CO)C6O)C(C)(C)C5CCC43C)C2C1 (stereo not given)
inactive: activity change, negative = cytotoxicity (OV90) -4.37% [at 11.6 µM] | activity change, negative = cytotoxicity (PA-1) -4.82% [at 11.6 µM] | activity change, negative = cytotoxicity (SKOV3) 9.15% [at 11.6 µM] | activity change, negative = cytotoxicity (Tov-21-G) -4.95% [at 11.6 µM] | activity change, negative = cytotoxicity (Tov112D) 1.07% [at 11.6 µM]

COc1cc(C)c(C(=O)OC2C(C)OC(OC3CCC(C)C4C3C=C(C)C3/C(C)=C\CC/C(C)=C/C5(C)C=C(C(=O)O)C(C)CC56OC(=O)/C(=C(\O)C34C)C6=O)C(O)C2O)c(OC)c1 (stereo not given)
inactive: activity change, negative = cytotoxicity (OV90) 2.6% [at 11.6 µM] | activity change, negative = cytotoxicity (PA-1) -4.04% [at 11.6 µM] | activity change, negative = cytotoxicity (SKOV3) -6.42% [at 11.6 µM] | activity change, negative = cytotoxicity (Tov-21-G) 1.13% [at 11.6 µM] | activity change, negative = cytotoxicity (Tov112D) 1.96% [at 11.6 µM]

COc1cncc(C#Cc2ccccn2)c1
inactive: Potency (OV90) | Potency (PA-1) | Potency (SKOV3) | Potency (Tov-21-G) | Potency (Tov112D)

C/C(=C\C1CCC(C)C2CCC3(C)OC123)C(=O)O (stereo not given)
inactive: Potency (OV90) | Potency (PA-1) | Potency (SKOV3) | Potency (Tov-21-G) | Potency (Tov112D)

C=C(C)[C@@H]1CC[C@]2(C)CC[C@]3(C)C(CCC4[C@@]5(C)CC[C@H](O)C(C)(C)C5CC[C@]43C)C12 (stereo not given in full)
inactive: Potency (OV90) | Potency (PA-1) | Potency (SKOV3) | Potency (Tov-21-G) | Potency (Tov112D)

C=C1CCC2(OC1)OC1CC3C4CC=C5CC(O)CC(O[C@@H]6OC[C@H](OC(=O)C(O)C(C)CC)[C@H](O)[C@H]6O[C@@H]6O[C@@H](C)[C@H](O)[C@@H](O)[C@H]6O)C5(C)C4CCC3(C)C1C2C (stereo not given in full)
inactive: activity change, negative = cytotoxicity (OV90) -4.79% [at 11.6 µM] | activity change, negative = cytotoxicity (PA-1) -0.0668% [at 11.6 µM] | activity change, negative = cytotoxicity (SKOV3) 6.52% [at 11.6 µM] | activity change, negative = cytotoxicity (Tov-21-G) 15.3% [at 11.6 µM] | activity change, negative = cytotoxicity (Tov112D) 19.2% [at 11.6 µM]

C=C1C[C@@]2(O)O[C@@]3(C[C@H]2C(C)C)[C@@H](C)CC[C@@H]13
inactive: Potency (OV90) | Potency (PA-1) | Potency (SKOV3) | Potency (Tov-21-G) | Potency (Tov112D)

CC(C)C(NC(=O)c1ccc(O)cc1)C(=O)N1CCCC1C(=O)Nc1c(O)cccc1C(=O)O (stereo not given)
inactive: Potency (OV90) | Potency (PA-1) | Potency (SKOV3) | Potency (Tov-21-G) | Potency (Tov112D)

C=C(C(=O)O)[C@@H]1CC[C@@]2(C)CCC[C@@](C)(O)[C@@H]2C1
inactive: Potency (OV90) | Potency (PA-1) | Potency (SKOV3) | Potency (Tov-21-G) | Potency (Tov112D)

CC1=CC2=C(C)C(=O)[C@](C)(O)[C@H](O)C2=CO1
inactive: Potency (OV90) | Potency (PA-1) | Potency (SKOV3) | Potency (Tov-21-G) | Potency (Tov112D)

CC(=O)c1c(C)cccc1O[C@@H]1O[C@H](CO)[C@@H](O)[C@H](O)[C@H]1O
inactive: Potency (OV90) | Potency (PA-1) | Potency (SKOV3) | Potency (Tov-21-G) | Potency (Tov112D)
